Compound activity deposited in PubChem by The Scripps Research Institute Molecular Screening Center.
GSTO1 inh = counter-screen for RBBP9 inhibitors: inhibitors of human GSTO1 | P78417 | recombinant GSTO1, activity-based probe fluorescence polarization | inhibition, % at 5.96 µM | 300,000 tested, 1.1% active | AID 1974;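 active means inhibition above the campaign mean inhibition plus 3 SD, cut at about 35% in these data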;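 further: 0% = GSTO1-1 with DMSO and 100% = wells lacking GSTO1-1 enzyme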
PME-1 inh = PME-1 (human) inhibition. AID 2130. 320,000 tested, 0.53% active. recombinant PME-1, FP-Rh probe fluorescence polarization. Q9Y570. inhibition, % at 5.9 µM;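 active means inhibition above the campaign mean of all compounds plus 3 SD, cut at about 26% in these data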;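 further: competitive labeling of PME-1 active site by serine hydrolase directed probe; 0% = PME-1 with DMSO and 100% = wells lacking PME-1 enzyme; inhibitors block probe labeling so polarization falls and inhibition rises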
Fam108B counter = Fam108B inhibition, counter-screen for RBBP9 inhibitors; 300,000 tested, 0.33% active; inhibition, % at 9.51 µM; recombinant Fam108B, FP-Rh probe fluorescence polarization;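 active means inhibition above the screen mean inhibition plus 3 SD, computed separately per campaign, cut at about 18% in these data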;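 further: inhibitors lower polarization as less probe binds the enzyme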
LYPLA1 inh = LYPLA1 (human) inhibition in PME1 counter-screen; O75608; recombinant LYPLA1, FP-Rh probe fluorescence polarization; inhibition, % at 5.9 µM; 320,000 tested, 0.16% active;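 active means inhibition above the mean of all tested compounds plus 3 SD, set per campaign, cut at about 14% in these data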;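 further: inhibitors block serine hydrolase probe labeling of LYPLA1 so polarization falls; 0% = enzyme with DMSO and 100% = wells lacking LYPLA1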
PAD4 inh = PAD4 (human) enzyme inhibition; Q9UM07; recombinant PAD4, RCA probe fluorescence polarization; inhibition, % at 6.36 µM; 330,000 tested, 0.41% active;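 active means percent inhibition above a cutoff equal to the mean of all tested compounds plus 3 SD, cut at about 15% in these data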;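 further: 0% = PAD4 with RCA probe and DMSO and 100% = probe without PAD4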
Target sequence (Q9UM07 whole entry, looked up): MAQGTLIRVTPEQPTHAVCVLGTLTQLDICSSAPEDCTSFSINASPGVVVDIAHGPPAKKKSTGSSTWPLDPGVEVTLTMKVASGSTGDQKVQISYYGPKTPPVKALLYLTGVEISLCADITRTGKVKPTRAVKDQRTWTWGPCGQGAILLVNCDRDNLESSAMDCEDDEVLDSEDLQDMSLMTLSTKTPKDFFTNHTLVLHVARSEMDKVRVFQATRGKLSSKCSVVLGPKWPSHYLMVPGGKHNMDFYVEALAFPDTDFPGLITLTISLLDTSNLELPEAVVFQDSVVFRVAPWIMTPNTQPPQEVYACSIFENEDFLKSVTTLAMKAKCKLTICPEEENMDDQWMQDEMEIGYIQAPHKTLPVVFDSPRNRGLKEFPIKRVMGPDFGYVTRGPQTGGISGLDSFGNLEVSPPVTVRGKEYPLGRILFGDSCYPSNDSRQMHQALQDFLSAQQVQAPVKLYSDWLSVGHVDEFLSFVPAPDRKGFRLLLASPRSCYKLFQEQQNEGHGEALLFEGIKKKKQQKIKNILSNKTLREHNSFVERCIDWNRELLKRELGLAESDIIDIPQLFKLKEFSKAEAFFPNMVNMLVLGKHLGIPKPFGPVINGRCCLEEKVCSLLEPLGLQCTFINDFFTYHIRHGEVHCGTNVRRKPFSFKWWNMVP
LYPLA2 counter = counter-screen for PME1 inhibitors: inhibitors of human LYPLA2; O95372; recombinant LYPLA2, FP-Rh probe fluorescence polarization; inhibition, % at 5.9 µM; 320,000 tested, 0.38% active; AID 2177;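 active means inhibition above the screen-wide mean plus 3 SD, limit set per campaign, cut at about 26% in these data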;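 further: 0% = LYPLA2 with DMSO and 100% = wells lacking LYPLA2 enzyme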
LYPLA2 confirm = LYPLA2 (human) inhibition, confirmation counter-screen | shares compounds with LYPLA2 counter | recombinant LYPLA2, FP-Rh probe fluorescence polarization | inhibition, % at 5.9 µM | 1,100 tested, 72% active;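 active means mean inhibition across replicates above the hit cutoff set in the primary screen, cut at about 26% in these data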;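 further: blocked labeling of the enzyme by serine hydrolase FP-Rh probe lowers polarization; 0% = enzyme with DMSO and 100% = wells lacking LYPLA2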
LYPLA2 ABPP = LYPLA2 (human) inhibition, late stage results; shares compounds with LYPLA2 counter; rhLYPLA2 in mouse brain proteome, gel ABPP FP-Rh; inhibition, % at 20 µM; 150 tested, 30% active; AID 652029;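 active means inhibition of LYPLA2 enzyme probe labeling above about 50%, limit read from the data; inactive means inhibition below that limit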;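 further: loss of FP-Rh probe labeling of the LYPLA2 gel band measured as band density; 0% = DMSO only control band and 100% = blank gel background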
The depositor's hits bear a star; nt = not tested or not shown. Most compounds without a hit are left out; they make up all but 1.8% or so of the library.

SMILES	GSTO1 inh	PME-1 inh	Fam108B counter	LYPLA1 inh	PAD4 inh	LYPLA2 counter	LYPLA2 confirm	others
COc1cccc(NC(=O)COC(=O)c2c(-c3ccccc3)noc2C)c1	6.8	-4.4	-0.5	-2.5	1.8	27.8*	20.5
CCOc1ccc(C(=O)NC(=S)Nc2cccc(S(=O)(=O)NC3=NCCC3)c2)cc1	-5.3	-2.9	-2.2	-3.5	-3.9	5.8	nt
Cc1cccc(Sc2ccc([N+](=O)[O-])cn2)c1	-4.4	3.3	-1.2	0.0	0.5	29.2*	28.5*
Cc1ccc(C(=O)OCC(=O)NCc2ccc(Cl)cc2Cl)o1	nt	4.0	nt	3.1	4.9	4.8	nt
Cc1cccc(NC(=O)/C(C#N)=C/c2ccccc2Cl)n1	8.0	1.1	11.1	0.0	6.2	-6.9	nt
O=C(c1ccc(N2CCN(C(=O)c3cccc(F)c3)CC2)cc1)c1cccc(F)c1	-2.0	4.6	3.2	6.4	1.6	43.3*	29.0*
COc1ccc(N2CCN(C(=O)c3ccc(CSc4ccccc4)cc3)CC2)cc1	6.8	0.4	1.0	2.7	1.3	30.1*	42.1*
CC(=O)c1ccc(N2CCN(C(=O)CCCn3c(=O)[nH]c4ccccc4c3=O)CC2)cc1	-11.8	-4.2	-2.9	5.9	-0.8	53.3*	48.6*
CC(C)(CCO)NC(=S)NC1CC2C=CC1C2 (centres undefined)	6.5	-4.8	-1.5	1.5	0.7	2.7	nt
Oc1ccc(-c2cn3c(n2)SCC3)cc1	8.8	1.6	4.5	0.8	-0.6	1.1	nt
O=C(C1CCN(S(=O)(=O)c2cccnc2)CC1)N1CCN(c2ccc(Cl)cc2)CC1	6.0	5.4	1.2	3.3	0.2	38.0*	41.8*
CCN(CC)S(=O)(=O)c1ccc(N2CCOCC2)c(NC(=O)COc2ccc(C#N)cc2)c1	14.0	10.6	-4.0	3.5	-7.5	77.1*	78.5*	LYPLA2 ABPP=64.0*
Cc1ncc([N+](=O)[O-])n1CC(=O)Nc1ccc(Cl)cc1	-0.5	0.7	-3.1	-0.7	2.1	47.1*	50.9*	LYPLA2 ABPP=34.0
COc1cccc(N2CCN(C(=O)c3ccc(CSc4nc5ccncc5[nH]4)cc3)CC2)c1	7.8	2.6	-1.3	3.1	-0.7	31.1*	22.4
CCN1C(=O)c2cccc3c(S(=O)(=O)N4CCNCC4)ccc1c23	nt	nt	nt	nt	2.8	nt	nt
Cc1cccc(C)c1NC(=O)CSc1ncnc2[nH]ncc12	nt	nt	nt	nt	-3.0	nt	nt
Cc1ccc(NC(=O)Cn2c([N+](=O)[O-])cnc2C)cc1Cl	-4.0	5.4	1.4	-2.0	-4.8	57.0*	51.0*	LYPLA2 ABPP=67.0*
CCCCCCC(=O)N(O)C1CC(=O)N(c2ccc(Br)cc2)C1=O (centres undefined)	-5.5	-10.5	-0.1	-5.0	-7.1	-8.1	nt
Cc1cc(OCC(=O)N2CCOCC2)cc2oc(=O)c3ccccc3c12	-5.6	-0.6	-1.5	-1.3	1.4	-2.1	nt
Cc1cc(C(=O)NCCc2ccc(S(N)(=O)=O)cc2)c(C)o1	10.5	0.0	7.6	0.3	2.2	-1.1	nt
O=S1(=O)CCO[C@H]2Cc3ccccc3[C@H]2N1Cc1cccc(Cl)c1	6.4	3.5	-2.0	3.7	3.1	4.8	nt
N#Cc1cc([N+](=O)[O-])ccc1Oc1ccc(-c2nnco2)cc1	2.2	3.5	3.1	9.5	1.5	29.8*	20.5
Cc1cc(NN)nc(NS(=O)(=O)c2ccc(Cl)cc2)n1	7.4	0.5	-3.9	-6.0	0.6	-18.8	nt
CC1CCCN(C(=O)c2ccc(S(=O)(=O)N3CCC(c4nc5ccccc5s4)CC3)cc2)C1 (centres undefined)	-2.5	4.2	0.5	2.2	6.1	1.9	nt
COc1ccc([C@H]2/C=C\CN(C(=O)[C@H](Cc3ccccc3)NC(=O)OCC3c4ccccc4-c4ccccc43)CC(=O)N2Cc2ccc(F)cc2)cc1	-0.1	4.7	0.1	-1.3	0.0	-3.0	nt
SMILES	GSTO1 inh	PME-1 inh	Fam108B counter	LYPLA1 inh	PAD4 inh	LYPLA2 counter	LYPLA2 confirm	others
O=C(C1CCN(S(=O)(=O)c2ccccc2)CC1)N1CCN(c2ccccc2)CC1	4.9	20.6	4.6	1.3	-1.9	10.2	nt
C/C(=N\NC(=O)Cc1ccccc1)c1ccc(Cl)s1	-0.7	5.2	0.0	4.4	1.3	6.8	nt
CC(=O)c1ccc(S(=O)(=O)Nc2ccc(N3CCOCC3)cc2)cc1	17.8	1.9	-4.1	-8.2	-0.2	-3.4	nt
Cc1ccccc1NC(=O)Cn1c([N+](=O)[O-])cnc1C	8.2	-2.1	6.3	3.6	3.6	18.3	nt
O=C(Nc1cccc(Cl)c1)NC1CC2CCC1C2 (centres undefined)	10.5	-0.8	-1.4	-9.8	-3.2	-1.4	nt
O=C(CCNS(=O)(=O)c1cccs1)N1CCN(c2cccc(C(F)(F)F)c2)CC1	nt	1.7	nt	5.0	-1.2	36.8*	28.0*
COc1ccc(NC(=O)CN(C)CC(=O)Nc2ccc(C)c(S(=O)(=O)N3CCCCC3)c2)cc1	nt	13.3	nt	-2.3	2.9	-2.9	nt
CN(Cc1ccccc1)C(=O)CC(=O)N(C)Cc1ccccc1	-0.9	-4.6	-2.0	-0.1	1.5	1.7	nt
Cc1ccccc1CC(=O)Nc1ccon1	1.5	2.0	4.3	2.3	4.4	0.8	nt
Cc1nc([N+](=O)[O-])cn1CC(=O)Nc1ccc(F)c(Cl)c1	7.0	-6.2	1.5	-0.9	1.0	44.7*	59.1*	LYPLA2 ABPP=70.0*
COc1cccc(S(=O)(=O)NCc2ccc(C(=O)N3CCN(Cc4ccccc4)CC3)cc2)c1	-1.2	2.9	4.3	1.9	-1.7	42.8*	48.9*
COc1ccc(S(=O)(=O)NCc2ccc(C(=O)N3CCN(Cc4ccccc4)CC3)cc2)cc1	1.6	4.5	0.6	3.4	-3.8	68.1*	59.5*	LYPLA2 ABPP=38.0
COc1ccc(N2CCN(C(=O)CN(C)S(=O)(=O)c3ccc4c(c3)c(=O)n(C)c(=O)n4C)CC2)cc1	2.3	2.9	4.5	6.4	-2.9	60.9*	50.6*	LYPLA2 ABPP=14.0
O=[N+]([O-])c1ccc(Oc2cccc(C(F)(F)F)c2)nc1	7.8	-2.7	3.4	1.3	1.6	41.4*	75.4*	LYPLA2 ABPP=47.0
COc1ccc(N2CCN(C(=O)CCNS(=O)(=O)c3cc(Br)cnc3N)CC2)cc1	9.2	-2.1	0.6	0.9	-8.2	31.9*	23.7
OC(COCc1cccs1)CN1CCN(c2cccc(C(F)(F)F)c2)CC1 (centres undefined)	-1.2	-10.6	1.2	2.8	-0.3	34.2*	28.9*
